Assay outcomes deposited in PubChem by National Center for Advancing Translational Sciences (NCATS).
Only some compounds are listed: those with a hit (about 2.4% of all), similar ones and a draw of the others.
GLP1R inv ag: qHTS of GLP-1 Receptor Inverse Agonists (Inhibition Mode). HEK293 GLP-1R CRE-luciferase, luminescence, 24 h; GLP-1R form is constitutively active. Potency, µM (doses to about 38.3 µM), inactives show top-dose activity change, negative = inhibition, most hits filed as inhibitors. 410,000 compounds, 1.6% hits. Glucagon-like peptide 1 receptor (Homo sapiens), P43220; note: potency is the fitted concentration of half-maximal effect; % is set by controls: 0 for no effect and ±100 for the full control effect; nearly all actives have a fitted effect of over 55% in size
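Inverse agonists were sought by their lowering of basal cAMP reporter luciferase output in HEK293 cells stably carrying constitutively active human GLP-1R, after 24 h compound treatment.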
HEK293 tox: qHTS of GLP-1 Receptor Inverse Agonists: Cytotox Screen | HEK293 cAMP-luciferase reporter cells, luminescence, 24 h | Potency, µM (highest dose often 38.3 µM), without a hit: at the highest dose activity change, negative = inhibition, most hits filed as inhibitors | 410,000 compounds, 0.13% hits;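 note: loss of luciferase light is scored as toxicity; potency is the fitted concentration of half-maximal effect; % is set by controls: 0 for no effect and ±100 for the full control effect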
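Step one: seed cells (200 cells/uL, DMEM with 10% Nu serum, 1% pen-strep). Step two: 12-hour incubation at 37 deg C. Step three: pin 23 nL compound, incubate 24 hr. Step four: add luciferase reagent, read luminescence 12 min later.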
PTHR1 agonist: qHTS for PTHR1 Agonists: Primary Screen | HEK293 GP2 PTHR1 cells, GloSensor cAMP luminescence, 1 h | Potency, µM (series often up to 115 µM), for inactives: top-dose activation, actives largely listed as activators | AID 743266, 2014 | 410,000 compounds, 0.075% hits | Parathyroid hormone/parathyroid hormone-related peptide receptor (Homo sapiens), Q03431; note: potency is the fitted concentration of half-maximal effect; nearly all actives have a fitted effect of over 55% in size
Target sequence (Q03431 whole entry, looked up): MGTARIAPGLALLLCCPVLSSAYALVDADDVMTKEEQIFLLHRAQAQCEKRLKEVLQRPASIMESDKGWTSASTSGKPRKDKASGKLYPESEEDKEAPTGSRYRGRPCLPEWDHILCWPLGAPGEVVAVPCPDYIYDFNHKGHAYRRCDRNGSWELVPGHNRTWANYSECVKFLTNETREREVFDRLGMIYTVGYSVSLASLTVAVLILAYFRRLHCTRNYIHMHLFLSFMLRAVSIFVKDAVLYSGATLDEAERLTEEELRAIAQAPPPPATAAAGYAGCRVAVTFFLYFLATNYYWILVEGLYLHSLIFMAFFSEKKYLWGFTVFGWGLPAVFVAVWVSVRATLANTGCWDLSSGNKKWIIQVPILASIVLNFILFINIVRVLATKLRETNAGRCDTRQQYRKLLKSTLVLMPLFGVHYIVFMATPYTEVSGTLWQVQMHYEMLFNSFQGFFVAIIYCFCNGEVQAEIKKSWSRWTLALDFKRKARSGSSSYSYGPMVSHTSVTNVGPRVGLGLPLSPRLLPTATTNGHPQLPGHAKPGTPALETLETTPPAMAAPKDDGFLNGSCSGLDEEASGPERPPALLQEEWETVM
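HEK-293-derived GP2 cells expressing PTHR1 and a GloSensor cAMP reporter, 3,000/well, plated overnight, given luciferin plus IBMX (each 0.5 mM as added) for 1 h at 37 °C, then compound for 1 h at 37 °C. Luminescence was read after 15 min at room temperature.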
GLP-1R agonist: qHTS of GLP-1 Receptor Agonists; AID 624172, 2012; HEK293 GLP-1R CRE-luciferase, luminescence, 4-6 h; cells express a hypersensitive GLP-1R form; Glucagon-like peptide 1 receptor (Homo sapiens), P43220; 380,000 compounds, 0.007% hits; Potency, µM (top dose mostly 45.6 µM), for the others: at the highest dose activation, usual class: activators; note: potency is the fitted concentration of half-maximal effect; % of control where 0% means no effect
TRHR PAM: qHTS for Small Molecule Agonists and Allosteric Enhancers of Human TRH Receptor: Primary Screen for Enhancers; Thyrotropin-releasing hormone receptor (Homo sapiens), P34981; TRHR cells, fluo-8 calcium fluorescence, EC20 TRH enhancement; enhancement, % at 2 µM; 360,000 compounds, 0.66% hits; AID 493056, 2011; in the data active = enhancement above about 30%; note: 0% is about no effect
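Enhancer read-out: after compound pinning and an initial kinetic agonist-mode read, an EC20 of TRH (10 nM final) was injected and fluo-8 calcium signal (Ex 480/Em 530) followed at 1 s/cycle for 100 cycles in TRHR-expressing cells.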
TRHR ag: qHTS for Small Molecule Agonists and Allosteric Enhancers of Human TRH Receptor: Primary Screen for Agonists | Thyrotropin-releasing hormone receptor (Homo sapiens), P34981 | TRHR cells, calcium flux fluo-8, FDSS agonist mode | activation, % at 2 µM | 360,000 compounds, 0.18% hits; in the data active = activation above about 30%; note: 0% is about no effect
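TRHR-expressing cells loaded with fluo-8 calcium dye; 23 nL library compound pin-transferred, kinetic FDSS fluorescence (Ex 480/Em 530) recorded about 180 s for agonist-induced calcium release, before a 10 nM TRH EC20 addition for potentiator mode.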
* hit, by the source's call; i = inactive; ? = inconclusive; / = not tested or not shown; ! = repeats disagree; [ ] = another dose, or the depositor's remark. Unless noted, calls come from the whole dose curve; as a rule, active = well fitted curve in the direction sought with a large enough effect; inconclusive = small, poorly fitted or top-dose-only effect, or another doubt; inactive = no such curve, though single readings can be large; an effect the other way counts as inactive or inconclusive.

SMILES | GLP1R inv ag | HEK293 tox | PTHR1 agonist | GLP-1R agonist | TRHR PAM | TRHR ag
Cc1ccc(C2c3[nH]c4ccccc4c3CCN2C(=O)c2ccc(N(C)C)cc2)cc1 (stereo not given) | ? | -6% | -2% | / | 5 | 0
Cc1ccc(NC(=S)N2CCC(c3ccc(C)cc3)C2)cc1 (stereo not given) | ? | -26% | i | 19% | -4 | 0
CCOC(=O)c1ccc(N2C(=O)c3n[nH]c(-c4ccco4)c3C2c2cccc(F)c2)cc1 (stereo not given) | ? | ? | -25% | -11% | 34* | 7
O=[N+]([O-])c1cc(-c2csc(NCCc3nc4cc(Cl)c(Cl)cc4n3CCCO)n2)ccc1Cl | 14µM* | ? | -36% | 0% | / | /
OCCCn1c(-c2ccccc2)csc1=Nc1ccccc1 | 11µM* | 19% | -44% | 7% | -7 | 0
CCOC(=O)C1=C(CN2CCN(c3cc(C)ccc3C)CC2)NC(=O)NC1c1ccccc1 (stereo not given) | 8.9µM* | -13% | -34% | -2% | 15 | 1
CN1CCN(CCCNC(=O)c2ccc3nc(Cc4ccccc4)oc3c2)CC1 | 4% | 1% | -17% | / | -2 | 1
C[C@H](NC(=O)c1nc[nH]c1C(=O)N[C@@H](CCCCNC(=O)OC(C)(C)C)C(=O)OC(C)(C)C)C(=O)OC(C)(C)C | 10µM* | -11% | i | -5% | -1 | -1
Cc1ccc(C(=O)c2cn(Cc3ccccc3)c3ccccc3c2=O)cc1 | -32% | -5% | 0% | / | -3 | 0
CCN1CCN(C(=O)Cn2nc(-c3ccc(Cl)cc3)ccc2=O)CC1 | 2.8µM* | 12% | -7% | 9% | 21 | -1
CC1(C)C2CCC1(C)C(NC(=O)/C=C/c1ccccc1)C2 (stereo not given) | 7.1µM* | -10% | -24% | 4% | 11 | 0
CC(C)C[C@H](NC(=O)c1[nH]cnc1C(=O)N[C@@H](C)c1ccccc1)C(=O)OC(C)(C)C | 10µM* | ? | -90% | 7% | 3 | -1
CCCc1ccc2oc(C(=O)NCCN3CCCC(O)C3)c(C)c2c1 (stereo not given) | 10µM* | 4% | i | 21% | 17 | 0
Cc1cccc(/C=N/Nc2ccc3ccccc3n2)c1 | 10µM* | ? | -49% | -6% | 15 | 0
COC(=O)c1ccc2nc(C(C)(C)C)c(Cc3ccc(OC)cc3C)n2c1 | 24% | 5% | -20% | -4% | / | /
COc1cc2c(c(OC)c1OC)CC(=O)N(C)CC2 | 15% | 14% | i | -7% | 4 | 0
COc1ccc(N2CC(NC(=O)c3ccc4ccccc4c3)CC2=O)cc1OC (stereo not given) | 12% | -12% | -16% | 2% | 2 | 0
Cc1cccc(Oc2nc(-c3ccccn3)nc3ccccc23)c1 | 1.3µM* | ? | i | 15% | -8 | 0
Cc1ccc(S(=O)(=O)N(C)c2ccc(N)cc2)cc1 | 2% | ? | i | 4% | 2 | -1
NC(=O)c1cccc(Nc2nc(C(N)CCc3ccccc3)cs2)n1 (stereo not given) | -13% | 3% | -17% | 9% | / | /
Cc1cnn(CCC(=O)NNC(=S)NCC(C)C)c1 | ? | ? | 9% | 0% | 16 | 1
CCOc1cc(/C=N/NC(=O)Cc2ccc(C(F)(F)F)cc2[N+](=O)[O-])c(Br)cc1OC | -18% | -9% | 29%[57.5 µM] | -9% | 8 | 0
CCCCN1CC(c2nc3ccccc3n2CCCCOc2ccc(C)c(C)c2)CC1=O (stereo not given) | ? | -21% | -14% | / | -3 | 0
CCc1cccc(NC(=O)CCS(=O)(=O)c2cc3c(cc2C)NC(=O)CO3)c1 | -5% | 2% | -22% | 9% | -4 | 0
CCOC(=O)c1ccc(Oc2nc(N(C)C)nc(N(C)C)n2)cc1 | -61% | -2% | -6% | 5% | -5 | 0
SMILES | GLP1R inv ag | HEK293 tox | PTHR1 agonist | GLP-1R agonist | TRHR PAM | TRHR ag
CSc1ccccc1NC(=O)C1(C)CCN1C(=O)CCC1CCCC1 (stereo not given) | ? | 2% | i | 12% | / | /
O=C(c1ccccc1[N+](=O)[O-])N1N=C(c2ccccc2)CC1(O)C(F)(F)F (stereo not given) | ? | -3% | -1% | 15% | -5 | 1
O=C1CCCc2cc3c(cc21)CCCC3 | -25% | 1% | -16% | 10% | / | /
Cc1ccc(C)c2[nH]c(=O)c(C(c3nnnn3Cc3ccco3)N3CCc4ccccc4C3)cc12 (stereo not given) | 10µM* | -14% | -10%[57.5 µM] | -1% | -6 | 1
COc1ccccc1C(=O)NC(=O)COC(=O)Cc1n[nH]c(=O)c2ccccc12 | 39% | 13% | 50µM* | 1% | 11 | 0
CCOC(=O)N1CCC(NC(=S)Nc2ccc3nc(N4CCN(CC)CC4)cc(C)c3c2)CC1 | 8.9µM* | ? | i | 18% | -1 | 0
CCOC(=O)c1c(C)nc(SC)c(C#N)c1-c1ccccc1 | -24% | -8% | -16% | -1% | 6 | -1
CCN(CC)C(=O)c1sc2c(c1C)c(=O)n(Cc1ccccc1)c(=O)n2Cc1ccc(Cl)cc1 | ? | -8% | 4% | / | -3 | 0
Cc1cccc(CC(C)NC(=O)c2cc(COc3ccc(C)c(C)c3)on2)n1 (stereo not given) | 10µM* | 3% | -38% | 4% | 8 | -1
COc1ccc(NC(=O)CSc2nc3ccccc3nc2N2CCOCC2)cc1 | ? | -4% | -3% | 19% | -5 | 0
N#C/C(=C/c1cc[nH]c1)C(N)=S | 43% | -5% | i | 4% | 33* | 0
Cc1ccc(S(=O)(=O)Nc2ccc(NC(=O)Nc3ccc(F)cc3F)cc2)cc1 | 5.6µM* | -4% | -25% | 2% | 3 | 2
CC1CC1C(=O)OCc1cc(=O)n2cc(Br)ccc2n1 (stereo not given) | -1% | 3% | -12% | 0% | 34* | 0
Cc1cccn2c(=O)c3cc(C#N)c(=N)n(CCN4CCOCC4)c3nc12 | 30% | 68% | -1%[57.5 µM] | -18% | 32* | 0
O=C(N=c1ccn(-c2nc3ccccc3nc2NS(=O)(=O)c2ccc(Cl)cc2)cc1)c1ccccc1Cl | / | / | / | / | -11 | 13
CC(NC(=O)CSCc1ccc(Br)cc1)c1ccccc1 (stereo not given) | 7.1µM* | 1% | -44% | 14% | 2 | 0
